Screens: PubChem, National Center for Advancing Translational Sciences (NCATS)
Rows were chosen to be rich in hits. Some 1.9% of all compounds tested hit in one or more screens of this group.
p53null 39C kill: qHTS Screen for Compounds that Selectively Target Cancer Cells with p53 Mutations: Cytotoxicity of p53 Null Cells at the Nonpermissive Temperature | H1299 p53-null (neo) cells, 39C, ATPlite viability, 24 h | Potency, µM (series often up to 46.1 µM), for inactives: at the top dose activity, negative = cell killing, hits mostly cytotoxic | hit rate 0.97% among 55,000;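 note: 0% = DMSO only and -100% = full killing by 100 µM tamoxifen; nearly all actives have a fitted effect of over 50% in size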
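H1299 lung cancer cells, p53-null (H1299-neo) or expressing p53 A138V (H1299-p53A138V), were plated overnight at 37C, then exposed to compounds at up to 46 uM for 24 hr at 39C. Viability was read by ATP-based luminescence.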
HTT promoter inh: Primary qHTS for Identification of Small Molecule Inhibitors of Huntingtin Promoter Activity; HEK293 HTT promoter firefly luciferase reporter, 24 h; Potency, µM (series often up to 57.5 µM), inactives show at the highest dose activity change, negative = inhibition, usual class: inhibitors; hit rate 0.93% among 48,000; AID 1508623, 2021; note: nearly all actives have a fitted effect of over 50% in size
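Firefly luciferase readout (Dual-Glo, 10 min RT) after 24 h, 37 °C compound exposure (final up to 57.5 uM) of HEK293 reporter cells cultured 24 h beforehand; PTC124 at 50 uM final as control inhibitor; activity scaled vehicle 0%, zero RLU -100%.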
HTT-AS act: Primary qHTS for Identification of Small Molecule Activators of Huntingtin-Antisense Promoter Activity; HEK293 HTT-AS promoter firefly luciferase reporter, 24 h; response scale: percent change from vehicle, -100% = no light; Potency, µM (doses to about 57.5 µM), without a hit: at the highest dose activity change, positive = activation, actives largely listed as activators; hit rate 0.24% among 48,000; note: nearly all actives have a fitted effect of over 55% in size
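HEK293 Fluc reporter, 2,500 cells/well, 24 h pre-culture; cpds up to 57.5 uM final, 24 h 37 degrees C; Dual-Glo, 10 min RT; normalized vehicle = 0%, zero RLU = -100%.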
p53null 32C kill: qHTS Screen for Compounds that Selectively Target Cancer Cells with p53 Mutations: Cytotoxicity of p53 Null Cells at the Permissive Temperature; H1299-neo p53 null cells, ATP luminescence, 24 h, 32C; Potency, µM (top dose mostly 46.1 µM), for inactives: at the top dose activity change, negative = cytotoxicity, hits mostly cytotoxic; hit rate 0.62% among 55,000; AID 903, 2007;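 note: 0% = DMSO only and -100% = full killing by 100 µM tamoxifen; nearly all actives have a fitted effect of over 55% in size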
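ATP-content luminescence in p53-null H1299-neo cells after 24 h compound exposure (up to 46 uM) at 32C permissive temperature; 0% and 100% killing set by DMSO and 100 uM tamoxifen; Hill-equation AC50.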
Numbers without * were called inactive; ? = inconclusive; · = no result shown. Calls come from the whole dose curve; as a rule, active = well fitted curve in the direction sought with a large enough effect; inconclusive = small, poorly fitted or top-dose-only effect, or another doubt; inactive = no such curve, though single readings can be large; an effect the other way counts as inactive or inconclusive. Potency is the fitted concentration of half-maximal effect.

SMILES | p53null 39C kill | HTT promoter inh | HTT-AS act | p53null 32C kill
CCOc1ccc(-c2cc(CCCC(=O)NCCc3cc(OC)c(OC)c(OC)c3)no2)cc1 | -26% | 16µM* | -79% | ?
CC(C)Cn1c(-c2ccc(S(=O)(=O)N3CCCC3)cc2)csc1=Nc1ccccc1 | 9% | ? | -19% | 11%
COc1ccc(/C=C(\C#N)c2nc3ccccc3n2C)c(OC)c1 | ? | 66% | 3.5µM* | -19%
Cc1cccc(N2CCN(C(=O)c3ccc4c(c3)c(C)c(C)n4C)CC2)c1C | -14% | -4% | -6% | -2%
Cc1cc(OC(=O)c2cc(-c3ccc4c(c3)OCCO4)on2)ccc1Cl | 16µM* | -1% | 1% | -27%
CCS(=O)(=O)c1cccc(C(=O)N2CCN(c3nc4c(C)ccc(Cl)c4s3)CC2)c1 | ? | 11µM* | -48% | 35%
CC(C)CCNC(=O)c1c[nH]c2ccc(S(=O)(=O)Nc3cccc(C(F)(F)F)c3)cc2c1=O | -9% | ? | -40% | 13%
COc1cccc(N2CCN(C(=O)c3ccc4nc(N5CCC(C)CC5)sc4c3)CC2)c1 | 7% | ? | -64% | 10%
COc1ccc(NCc2cccn2-c2nnc(N3CCC(C)CC3)s2)c(OC)c1 | -9% | ? | -81% | -1%
O=C(Nc1cccc(NC(=O)c2ccccc2F)c1)c1ccccc1 | 20% | 12% | -2% | -4%
CSc1cccc(NC(=O)C2CCN(S(=O)(=O)c3ccc4[nH]c5c(c4c3)CCCCC5)CC2)c1 | 21% | ? | -25% | 5%
Cc1ccc(S(=O)(=O)Nc2cccc(-c3ccc(N4CCC(C)CC4)nn3)c2)s1 | 16µM* | · | · | 13µM*
CCN1CCN(c2ccc(NS(=O)(=O)c3c(C)nc4sccn4c3=O)cc2Cl)CC1 | -7% | 16µM* | -45% | -5%
COc1cc(C(=O)NC(c2ccc(Cl)cc2)c2cc(Cl)c3cccnc3c2O)cc(OC)c1OC (stereo unspecified) | -18% | 5µM* | -61% | ?
Cc1ccc2scc(N3CCC(C)CC3)c(=O)c2c1 | 20µM* | 12% | ? | ?
COc1cccc(C(=O)NC(c2ccc(Cl)cc2)c2cc(Cl)c3cccnc3c2O)c1 (stereo unspecified) | -5% | ? | -44% | ?
Cc1ccc2[nH]cc(C(c3ccccc3)c3cccs3)c2c1 (stereo unspecified) | ? | ? | -37% | ?
CC(C)NC[C@@H](C(=O)N1CCN(c2ncnc3c2[C@H](C)C[C@H]3O)CC1)c1ccc(Cl)cc1 | · | ? | -40% | ·
COc1cccc(NC(=O)C2CCN(S(=O)(=O)c3cc(-c4noc(C)n4)ccc3C)CC2)c1 | 10% | 13µM* | -53% | 7%
COc1cc(/C=C(\C#N)c2nc3ccccc3n2C)cc(OC)c1OC | -18% | 42% | ? | -11%
CC[C@H](NC(=O)[C@H](C)NC)C(=O)N1C[C@@H](O)C[C@H]1Cc1c(-c2[nH]c3cc(F)ccc3c2C[C@H]2C[C@H](O)CN2C(=O)[C@H](CC)NC(=O)[C@H](C)NC)[nH]c2cc(F)ccc12 | · | ? | -33% | ·
Fc1cccc(Cl)c1CNc1n[nH]c(-c2ccco2)n1 | ? | 47% | 5µM* | -15%
Cc1ccccc1Nc1c(-c2cccc(O)c2)nc2ccc(Br)cn12 | -4% | -22% | -20% | -7%
Cc1ccc(C)c(N2CCN(C(=O)C(C)n3nc(C)c4sc5ccccc5c4c3=O)CC2)c1 (stereo unspecified) | 0% | -4% | -11% | -10%
O=c1oc2ccccc2n1CCCOc1ccccc1Cl | ? | 22% | 7.9µM* | ?
SMILES | p53null 39C kill | HTT promoter inh | HTT-AS act | p53null 32C kill
Cc1cc(Nc2cccc(Cl)c2)nc2ccc(NC(=O)c3cccnc3)cc12 | 25µM* | ? | -60% | ?
CC(=O)N(C)C1(c2ccccc2)CCN(CCC[C@]2(c3ccc(Cl)c(Cl)c3)CCCN(C(=O)c3ccccc3)C2)CC1 | · | ? | -26% | ·
CCN(CCO)C(=O)CC(c1ccccc1)c1cc(Br)ccc1O (stereo unspecified) | -11% | · | · | -4%
Cc1nc2cc(-c3cccc(F)c3)nn2c(C)c1CCC(=O)NC1CCCCC1 | -13% | 1.3µM* | -69% | -9%
CN(C)CCNC(=O)c1ccc(Cn2c(SCc3ccc(F)cc3)nc3cccnc32)cc1 | -10% | 61% | ? | -11%
COc1ccccc1CCNC(=O)C1CCN(c2nnc(C)c3c(C)n(-c4ccc(C)cc4)nc23)CC1 | 10µM* | -6% | -14% | -13%
O=C(O)c1ccc(-c2c[nH]c3ncc(-c4ccccc4)cc23)cc1C1CCCC1 | · | -18% | -11% | ·
Cc1ccccc1Nc1c(-c2ccc(N3CCOCC3)cc2)nc2ccccn12 | 0.32µM* | 30% | ? | 1.6µM*
CC1CCN(c2nnc(-n3cccc3CNc3cccc(F)c3)s2)CC1 | 0% | 5.6µM* | -71% | -4%
Cc1ccc(CNC(=O)Cn2c(SCC(=O)Nc3ccc(F)cc3)nc3ccccc32)cc1 | 13µM* | ? | -38% | ?
COc1ccccc1Nc1nn2c(=O)c3ccc(C(=O)NCc4ccc(F)cc4)cc3nc2s1 | 4µM* | ? | -53% | -12%
COCCCNC(=O)c1ccc(Cn2c(SCc3ccc(F)cc3)nc3cccnc32)cc1 | 13µM* | 2% | 8% | 10µM*
CCOC(=O)c1cnc2ccc(OC)cc2c1NCCc1ccccc1 | ? | 32µM* | -77% | 31%
CCn1c2c(c(=O)n3ncc(C(=O)Nc4cc(Cl)ccc4OC)c13)CN(Cc1ccc(OC)cc1)CC2 | 15% | -3% | -19% | -5%
CCc1ccc(NC(=O)Nc2ccccc2OCc2cc(=O)n3ccccc3n2)cc1 | 2µM* | 53% | ? | ?
Cc1ccccc1Nc1c(-c2ccc(N3CCOCC3)cc2)nc2ccc(Br)cn12 | 10µM* | 13% | 22% | ?
Cc1nn(CC(=O)NC2CCC(C)CC2)c(=O)c2c1sc1ccccc12 (stereo unspecified) | -23% | -2% | 18% | 2%
Cc1ccccc1-c1noc(-c2nnn(-c3ccccc3C)c2N)n1 | -15% | 78% | 0.71µM* | -2%
O=C(Nc1cccc(C(F)(F)F)c1)Nc1cc(S(=O)(=O)NC2CC2)ccc1-c1ccsc1 | · | ? | -18% | ·
